Test results as given in PubChem BioAssay (EPA / NIEHS).
Values joined by “and” are separate entries in the source; they are usually repeats but may differ in a detail not shown here. Equal values may be shown once. Records with an inconclusive call do not appear. The source holds several records for some structures; these can differ, active in one and inactive in another. Active and inactive are the calls of the source. How the source made its calls: active means hit-call score of the fitted dose curve at least 0.9, where 1 is the maximum; inconclusive means response in the unintended direction; inactive means score below 0.9.

What was measured:
[1] = molecular target: Peroxisome proliferator-activated receptor gamma (Homo sapiens) (UniProt P37231); assay: ATG_PPARg_TRANS: Attagene TRANS-FACTORIAL HepG2 Assay for human Peroxisome Proliferator-activated Receptor-gamma (PPARg) (AID 2283007)
Sequence of Peroxisome proliferator-activated receptor gamma (Homo sapiens) (P37231 whole entry, looked up, the tested form may be a part): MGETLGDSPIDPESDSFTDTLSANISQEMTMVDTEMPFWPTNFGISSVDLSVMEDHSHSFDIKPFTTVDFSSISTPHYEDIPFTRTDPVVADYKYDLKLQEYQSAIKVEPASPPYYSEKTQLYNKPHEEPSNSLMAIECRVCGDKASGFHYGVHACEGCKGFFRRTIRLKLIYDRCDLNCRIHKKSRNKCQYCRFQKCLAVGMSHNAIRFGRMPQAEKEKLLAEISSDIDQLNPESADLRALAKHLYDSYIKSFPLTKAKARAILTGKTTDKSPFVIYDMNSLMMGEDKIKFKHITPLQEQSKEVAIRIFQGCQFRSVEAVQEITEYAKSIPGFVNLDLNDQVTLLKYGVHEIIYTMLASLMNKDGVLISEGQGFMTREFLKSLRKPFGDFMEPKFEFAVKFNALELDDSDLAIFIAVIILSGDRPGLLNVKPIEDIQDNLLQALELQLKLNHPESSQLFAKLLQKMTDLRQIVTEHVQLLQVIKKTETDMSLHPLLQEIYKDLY
How it was run: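 HepG2 cells transiently transfected with multiplexed GAL4-UAS reporter units and exogenous chimeric NR-Gal4 proteins; reporter mRNA quantified after 24 h compound exposure by RT-PCR, fluorescent labelling, HpaI digestion and capillary electrophoresis; gain-of-signal fitted versus DMSO baseline.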

[2] = molecular target: Nuclear receptor subfamily 1 group I member 2 (Homo sapiens) (UniProt O75469); assay: ATG_PXR_TRANS: Attagene TRANS-FACTORIAL HepG2 Assay for human Pregnane X Receptor (PXR) (AID 2283008)
Sequence of Nuclear receptor subfamily 1 group I member 2 (Homo sapiens) (O75469 whole entry, looked up, the tested form may be a part): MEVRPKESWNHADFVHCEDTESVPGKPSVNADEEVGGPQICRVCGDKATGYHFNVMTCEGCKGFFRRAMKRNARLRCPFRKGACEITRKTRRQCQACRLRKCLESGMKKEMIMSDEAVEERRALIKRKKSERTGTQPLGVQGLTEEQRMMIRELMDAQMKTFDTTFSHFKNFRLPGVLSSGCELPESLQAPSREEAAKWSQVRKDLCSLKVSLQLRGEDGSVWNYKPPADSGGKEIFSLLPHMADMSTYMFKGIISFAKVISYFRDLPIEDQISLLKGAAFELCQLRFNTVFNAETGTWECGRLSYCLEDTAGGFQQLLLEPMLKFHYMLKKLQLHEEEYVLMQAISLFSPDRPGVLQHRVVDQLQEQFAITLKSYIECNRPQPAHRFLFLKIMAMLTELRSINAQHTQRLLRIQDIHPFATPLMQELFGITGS
How it was run: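 HepG2 cells transiently transfected with multiple reporter units, here a PXR-GAL4 chimera driving a GAL4-UAS reporter; 24 h compound exposure. Reporter mRNA measured by RT-PCR, FAM labelling and capillary electrophoresis; gain of signal fitted against DMSO baseline.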

[3] = molecular target: human Retinoic Acid Receptor gamma (RARg), RARG (gene 5916) (UniProt P13631); assay: ATG_RARg_TRANS: Attagene TRANS-FACTORIAL HepG2 Assay for human Retinoic Acid Receptor gamma (RARg) (AID 2283009);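 on AC50: AC50 is for reporter induction above DMSO meaning RARg activation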
Sequence of human Retinoic Acid Receptor gamma (RARg), RARG (gene 5916) (P13631 whole entry, looked up, the tested form may be a part): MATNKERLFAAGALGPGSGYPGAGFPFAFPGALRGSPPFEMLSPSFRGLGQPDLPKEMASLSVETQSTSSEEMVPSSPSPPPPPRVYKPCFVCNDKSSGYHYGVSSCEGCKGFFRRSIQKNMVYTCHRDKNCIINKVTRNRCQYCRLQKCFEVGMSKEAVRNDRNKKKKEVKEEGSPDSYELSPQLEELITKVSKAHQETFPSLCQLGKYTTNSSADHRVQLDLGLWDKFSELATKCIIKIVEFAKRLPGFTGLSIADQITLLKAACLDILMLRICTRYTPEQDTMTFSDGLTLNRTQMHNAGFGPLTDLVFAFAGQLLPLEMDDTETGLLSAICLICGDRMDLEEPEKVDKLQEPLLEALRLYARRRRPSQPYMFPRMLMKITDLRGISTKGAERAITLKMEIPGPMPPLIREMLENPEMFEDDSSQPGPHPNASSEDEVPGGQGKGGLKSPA
How it was run: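 HepG2, RARg-GAL4 TRANS system, 24 h exposure; reporter mRNA by RT-PCR + CE fluorescence; increase over DMSO.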

[4] = molecular target: human RAR-related Orphan Receptor beta (RORb), RORB (gene 6096) (UniProt Q92753); assay: ATG_RORb_TRANS: Attagene TRANS-FACTORIAL HepG2 Assay for human RAR-related Orphan Receptor beta (RORb) (AID 2283010)
Sequence of human RAR-related Orphan Receptor beta (RORb), RORB (gene 6096) (Q92753 whole entry, looked up, the tested form may be a part): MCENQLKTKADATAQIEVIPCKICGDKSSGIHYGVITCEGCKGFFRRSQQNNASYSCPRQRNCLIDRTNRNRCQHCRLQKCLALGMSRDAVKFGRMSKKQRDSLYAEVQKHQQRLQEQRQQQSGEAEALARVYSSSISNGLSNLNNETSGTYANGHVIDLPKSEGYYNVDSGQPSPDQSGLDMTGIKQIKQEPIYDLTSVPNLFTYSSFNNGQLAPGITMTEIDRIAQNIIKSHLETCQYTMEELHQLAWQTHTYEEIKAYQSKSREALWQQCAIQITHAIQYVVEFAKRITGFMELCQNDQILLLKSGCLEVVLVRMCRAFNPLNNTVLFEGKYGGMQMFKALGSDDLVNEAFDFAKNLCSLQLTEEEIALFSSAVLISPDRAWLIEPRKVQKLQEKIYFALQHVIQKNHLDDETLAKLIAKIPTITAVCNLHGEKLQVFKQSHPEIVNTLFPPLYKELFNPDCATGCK
How it was run: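 In this TRANS-format test, human HepG2 cells express chimeric NR-Gal4 fusion proteins driving GAL4-UAS reporters. After 24 h dosing, reporter transcripts are measured by fluorescent RT-PCR/capillary electrophoresis, with DMSO as negative control.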

[5] = molecular target: human RAR-related Orphan Receptor gamma (RORg), RORC (gene 6097) (UniProt P51449); assay: ATG_RORg_TRANS: Attagene TRANS-FACTORIAL HepG2 Assay for human RAR-related Orphan Receptor gamma (RORg) (AID 2283011)
Sequence of human RAR-related Orphan Receptor gamma (RORg), RORC (gene 6097) (P51449 whole entry, looked up, the tested form may be a part): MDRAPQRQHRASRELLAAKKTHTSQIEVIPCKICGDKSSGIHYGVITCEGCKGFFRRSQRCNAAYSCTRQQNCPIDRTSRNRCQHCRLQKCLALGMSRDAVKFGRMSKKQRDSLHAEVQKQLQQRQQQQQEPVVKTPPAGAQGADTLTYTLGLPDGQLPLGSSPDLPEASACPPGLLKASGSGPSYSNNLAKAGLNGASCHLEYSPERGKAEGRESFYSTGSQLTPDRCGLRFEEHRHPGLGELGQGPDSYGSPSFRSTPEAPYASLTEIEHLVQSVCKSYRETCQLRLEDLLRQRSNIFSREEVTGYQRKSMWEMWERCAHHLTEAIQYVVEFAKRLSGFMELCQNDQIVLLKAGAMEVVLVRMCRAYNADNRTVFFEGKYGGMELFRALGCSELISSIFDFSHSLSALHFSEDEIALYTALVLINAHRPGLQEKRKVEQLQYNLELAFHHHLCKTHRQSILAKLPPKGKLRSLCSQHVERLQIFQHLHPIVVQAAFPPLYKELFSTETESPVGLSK
How it was run: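 Transient MRTU transfection of HepG2 (TRANS format, exogenous NR-Gal4 chimera). 24 h dosing. Total RNA → oligo(dT) RT → PCR → 6-FAM labelling → HpaI cut → CE. Gain vs DMSO.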

[6] = molecular target: Retinoic acid receptor RXR-alpha (Homo sapiens) (UniProt P19793); assay: ATG_RXRa_TRANS: Attagene TRANS-FACTORIAL HepG2 Assay for human Retinoid X Receptor alpha (RXRa) (AID 2283012)
Sequence of Retinoic acid receptor RXR-alpha (Homo sapiens) (P19793 whole entry, looked up, the tested form may be a part): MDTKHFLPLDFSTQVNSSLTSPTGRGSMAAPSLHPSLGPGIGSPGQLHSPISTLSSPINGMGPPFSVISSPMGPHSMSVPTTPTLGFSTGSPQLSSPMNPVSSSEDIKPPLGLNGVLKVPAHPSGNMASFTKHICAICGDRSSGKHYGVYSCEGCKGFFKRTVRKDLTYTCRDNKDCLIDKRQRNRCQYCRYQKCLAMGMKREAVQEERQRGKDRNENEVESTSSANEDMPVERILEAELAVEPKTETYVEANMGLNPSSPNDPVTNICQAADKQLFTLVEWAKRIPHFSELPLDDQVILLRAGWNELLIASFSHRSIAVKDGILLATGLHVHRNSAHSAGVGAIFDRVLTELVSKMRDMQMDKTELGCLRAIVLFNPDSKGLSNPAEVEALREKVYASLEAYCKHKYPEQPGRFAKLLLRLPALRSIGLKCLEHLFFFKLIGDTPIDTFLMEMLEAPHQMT
How it was run: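 Cells (HepG2) carried transiently transfected GAL4-responsive reporter units. Following a 24 h chemical incubation, reporter mRNA induction was read via RT-PCR fragment analysis; DMSO served as negative control and baseline.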

[7] = molecular target: human Thyroid Receptor alpha (THRa1), THRA (gene 7067) (UniProt P10827); assay: ATG_THRa1_TRANS: Attagene TRANS-FACTORIAL HepG2 Assay for human Thyroid Receptor alpha (THRa1) (AID 2283014)
Sequence of human Thyroid Receptor alpha (THRa1), THRA (gene 7067) (P10827 whole entry, looked up, the tested form may be a part): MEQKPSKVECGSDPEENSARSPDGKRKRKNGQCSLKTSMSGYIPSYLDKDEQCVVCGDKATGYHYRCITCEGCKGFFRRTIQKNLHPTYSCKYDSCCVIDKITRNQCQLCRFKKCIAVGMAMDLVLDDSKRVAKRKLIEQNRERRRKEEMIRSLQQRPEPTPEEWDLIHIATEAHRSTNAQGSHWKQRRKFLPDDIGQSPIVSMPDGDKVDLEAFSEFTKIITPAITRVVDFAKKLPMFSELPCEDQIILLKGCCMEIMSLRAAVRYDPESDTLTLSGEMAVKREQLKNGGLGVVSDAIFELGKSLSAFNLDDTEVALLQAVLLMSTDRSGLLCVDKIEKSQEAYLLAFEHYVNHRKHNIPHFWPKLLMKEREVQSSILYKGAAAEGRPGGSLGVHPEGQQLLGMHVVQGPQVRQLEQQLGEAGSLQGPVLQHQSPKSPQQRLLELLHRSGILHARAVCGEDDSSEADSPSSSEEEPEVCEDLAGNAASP
How it was run: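 Transient HepG2 transfection, NR-Gal4 chimera driving GAL4-UAS reporters; 24 h compound exposure; total RNA, oligo(dT) RT, PCR, fluorescent primer extension, capillary electrophoresis. Upward direction vs DMSO control.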

[8] = molecular target: human Vitamin D Receptor (VDR), VDR (gene 7421) (UniProt P11473); assay: ATG_VDR_TRANS: Attagene TRANS-FACTORIAL HepG2 Assay for human Vitamin D Receptor (VDR) (AID 2283022)
Sequence of human Vitamin D Receptor (VDR), VDR (gene 7421) (P11473 whole entry, looked up, the tested form may be a part): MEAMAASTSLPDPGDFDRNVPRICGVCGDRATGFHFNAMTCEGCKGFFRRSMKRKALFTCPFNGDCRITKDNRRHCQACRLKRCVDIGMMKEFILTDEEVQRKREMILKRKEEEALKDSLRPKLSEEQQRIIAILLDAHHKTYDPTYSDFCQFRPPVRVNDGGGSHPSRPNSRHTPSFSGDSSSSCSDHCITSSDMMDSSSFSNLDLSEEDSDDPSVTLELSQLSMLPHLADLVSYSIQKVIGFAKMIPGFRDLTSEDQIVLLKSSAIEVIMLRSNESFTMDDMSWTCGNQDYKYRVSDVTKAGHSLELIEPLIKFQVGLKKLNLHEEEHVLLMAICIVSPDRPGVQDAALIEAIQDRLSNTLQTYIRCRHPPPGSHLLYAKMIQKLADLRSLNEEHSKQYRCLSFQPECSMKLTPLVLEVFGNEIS
How it was run: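 RT-PCR/capillary electrophoresis read-out of reporter mRNA induction in transiently transfected HepG2; 24 h dosing; chimeric NR-Gal4 (TRANS format); gain-of-signal fit against DMSO baseline.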

[9] = molecular target: Retinoic acid receptor alpha (Homo sapiens) (UniProt P10276); assay: ATG_RARa_TRANS: Attagene TRANS-FACTORIAL HepG2 Assay for human Retinoic Acid Receptor alpha (RARa) (AID 2283005)
Sequence of Retinoic acid receptor alpha (Homo sapiens) (P10276 whole entry, looked up, the tested form may be a part): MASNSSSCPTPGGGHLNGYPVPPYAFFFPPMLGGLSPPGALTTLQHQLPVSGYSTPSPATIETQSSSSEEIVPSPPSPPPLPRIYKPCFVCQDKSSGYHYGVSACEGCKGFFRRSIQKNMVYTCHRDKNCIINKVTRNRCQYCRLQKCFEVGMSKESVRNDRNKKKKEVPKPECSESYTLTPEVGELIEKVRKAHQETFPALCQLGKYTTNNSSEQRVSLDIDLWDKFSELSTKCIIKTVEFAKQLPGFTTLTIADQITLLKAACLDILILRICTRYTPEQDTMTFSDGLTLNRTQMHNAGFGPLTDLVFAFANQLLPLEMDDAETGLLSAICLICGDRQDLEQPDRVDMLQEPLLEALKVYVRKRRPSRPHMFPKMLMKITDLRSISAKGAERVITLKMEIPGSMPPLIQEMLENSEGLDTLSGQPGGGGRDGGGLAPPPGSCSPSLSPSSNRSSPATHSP
How it was run: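 Reporter transcripts, measured by RT-PCR with fluorescent labeling and capillary electrophoresis after 24 h dosing, reflect activity of an exogenous human RARa–GAL4 fusion in transiently transfected HepG2. Fitted for increase relative to DMSO.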

[10] = molecular target: human Retinoid X Receptor beta (RXRb), RXRB (gene 6257) (UniProt P28702); assay: ATG_RXRb_TRANS: Attagene TRANS-FACTORIAL HepG2 Assay for human Retinoid X Receptor beta (RXRb) (AID 2283013)
Sequence of human Retinoid X Receptor beta (RXRb), RXRB (gene 6257) (P28702 whole entry, looked up): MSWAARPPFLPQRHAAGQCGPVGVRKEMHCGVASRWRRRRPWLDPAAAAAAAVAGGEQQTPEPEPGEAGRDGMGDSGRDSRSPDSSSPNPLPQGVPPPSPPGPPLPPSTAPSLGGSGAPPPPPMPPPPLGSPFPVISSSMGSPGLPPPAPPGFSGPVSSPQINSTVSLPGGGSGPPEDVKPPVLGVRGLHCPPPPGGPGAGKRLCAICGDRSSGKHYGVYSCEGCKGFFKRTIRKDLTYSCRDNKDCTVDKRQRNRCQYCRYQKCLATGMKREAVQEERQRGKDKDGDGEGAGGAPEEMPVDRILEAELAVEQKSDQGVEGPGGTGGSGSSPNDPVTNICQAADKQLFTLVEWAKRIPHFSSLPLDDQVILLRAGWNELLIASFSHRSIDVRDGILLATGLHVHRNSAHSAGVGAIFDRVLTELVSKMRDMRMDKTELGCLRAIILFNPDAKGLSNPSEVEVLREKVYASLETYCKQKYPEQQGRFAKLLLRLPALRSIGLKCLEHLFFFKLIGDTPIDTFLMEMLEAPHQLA
How it was run: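 Multiplexed TRANS reporter assay in HepG2; 24 h dosing; reporter mRNA by RT-PCR/CE fluorescence; gain-of-signal relative to DMSO.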

Measured: AC50

O=C(Nc1ccc(Cl)c(Cl)c1)c1cc(Cl)cc(Cl)c1O
active: [1] 4.33 µM | [2] 2.74 µM | [7] 1.35 µM
not listed: [9] | [10]
inactive: all other assays above

FC(F)(F)C(F)(F)C(F)(F)Br
inactive: [9] | [1] | [2] | [3] | [10]

O=CC(F)(F)C(F)(F)C(F)(F)F
inactive: [1] | [2] | [4] | [6] | [10] | [8]

O=CC(F)(F)C(F)(F)C(F)(F)C(F)F
not listed: [3] | [5] | [9]
inactive: all other assays above

O=C1C=CC(=O)N1c1cccc(N2C(=O)C=CC2=O)c1
not listed: [4] | [8] | [9]
inactive: all other assays above

CCOC=C(C(=O)OCC)C(=O)OCC
inactive: [1] | [2] | [3] | [6] | [8]

NS(=O)(=O)O
not listed: [3] | [9]
inactive: all other assays above

Cc1cc(=O)oc2cc(O)ccc12
inactive: [1] | [2] | [4] | [6] | [10] | [7] | [8]
active: [2] 12 µM

NNc1nc(-c2ccc([N+](=O)[O-])cc2)cs1
active: [1] 5.61 µM
inactive: [2] | [3] | [6] | [8]

CCCCCCOC(=O)c1ccc(O)cc1
inactive: [3] | [6] | [7] | [8]
active: [1] 23.2 µM | [2] 25.6 µM | [10] 33.4 µM

C=CC(=O)OCCC(F)(F)C(F)(F)C(F)(F)C(F)(F)C(F)(F)C(F)(F)F
not listed: [3] | [7] | [10]
inactive: all other assays above

O=c1cc(-c2ccccc2)oc2ccc3ccccc3c12
inactive: [1] | [2] | [4] | [5] | [6] | [10] | [8]
active: [1] 0.708 µM | [2] 5.62 µM

CCc1ccccc1O
active: [2] 15.7 µM
inactive: [1] | [3] | [6] | [7]

CCC(=O)O
inactive: [9] | [1] | [2] | [5] | [6] | [10]

O=C(C=C(O)C(F)(F)F)C(F)(F)F
inactive: [1] | [2] | [3] | [6] | [8]

Cc1cc(C(=C2C=CC(=Nc3ccc(S(=O)(=O)O)cc3)C=C2)c2ccc(Nc3ccc(S(=O)(=O)O)cc3)cc2)cc(S(=O)(=O)O)c1N
inactive: [1] | [2] | [4] | [5] | [6]

FC(F)(F)C1(F)C(F)(F)C(F)(F)C(F)(F)C(F)(C(F)(F)F)C1(F)F (stereo unspecified)
inactive: [9] | [3] | [6] | [8]

CC1CCC(C(=O)O)CC1 (stereo unspecified)
inactive: [9] | [1] | [6] | [8]

Cc1cc(C(C)(C)C)c(O)c(C(C)(C)C)c1
active: [2] 27.3 µM | [6] 15.6 µM and 865 nM
inactive: [1] | [2] | [7]

O=S(=O)(O)c1ccccc1
not listed: [5] | [7] | [9]
inactive: all other assays above

CCC1CO1 (stereo unspecified)
not listed: [1] | [3] | [6]
inactive: all other assays above

CCCCCCCCCCCCOC(=O)c1cc(O)c(O)c(O)c1
inactive: [9] | [3] | [6] | [8]
active: [1] 20.8 µM | [2] 10.6 µM

CCCCCC(C)OC(=O)COc1ccc(Cl)c2cccnc12 (stereo unspecified)
active: [1] 34.9 µM
inactive: [2] | [3] | [6] | [10] | [8]

Oc1cccc2c(O)cccc12
active: [1] 48.4 µM
not listed: [3] | [9] | [10]
inactive: all other assays above

COCC1CCC(CO)CC1 (stereo unspecified)
inactive: [1] | [2] | [3] | [5]

CCCCCCCCCCCC[N+](C)(C)Cc1ccccc1
active: [3] 155 µM
inactive: [1] | [2] | [4] | [6] | [7]

CCCCCCCCC1CCC(=O)O1 (stereo unspecified)
not listed: [3] | [7] | [9]
inactive: all other assays above

COc1ccc(C#N)cc1
inactive: [1] | [2] | [3] | [4] | [8]
